ChEMBL document CHEMBL4513216, “Probing the Open Global Health Chemical Diversity Library for Multistage-Active Starting Points for Next-Generation Antimalarials” (ACS Infect Dis, 2020)
Among all 69,000 compounds or so, about 8,600 (12%) showed an effect of 50% or more. The entries come from a sample that favours strong results as a whole.

test system: Plasmodium berghei; assay: Screen against P. berghei liver stage (PbLuc), transformed with Luciferase, at 10uM; assay type: functional, HepG2; settings: tested at 10 uM

| Compound | INHIBITION [%] |
| --- | --- |
| COc1ccc(F)cc1CSCC(=O)N(CCC#N)CCC#N | -28.8 |
| CN1CCc2[nH]nc(C(=O)N3CCC4(CN(C)C(=O)O4)C3)c2C1 (stereo unspecified) | 48.9 |
| Cc1ccsc1C1CC(=O)Nc2c1cnn2C(C)C (stereo unspecified) | 11.9 |
| Cc1nc(CN2CCO[C@@H]3CN(Cc4cccs4)C[C@@H]3C2)cs1 | 37.3 |
| CCc1nc(CN2CCN(C(C)c3nc(C4CC4)no3)CC2)no1 (stereo unspecified) | -23.9 |
| CC(=O)Cc1c(C)nn(-c2cncc(N)c2)c1C | 11.5 |
| CC(C)CNc1nc(C(=O)/N=c2\[nH]nc(C(C)(C)C)s2)cs1 | 11.5 |
| CN1CCCC1CNC(=O)CCCOc1ccc(Cl)cc1 (stereo unspecified) | 24.665 |
| Cc1ccc(CNC(=O)C2CCNC(=O)C2)c(OCCC(C)C)c1 (stereo unspecified) | 58.4 |
| COCC(=O)N(C)Cc1ccc(Cl)c(Cl)c1 | -11.1 |
| c1ccc(CN2CCc3ncnc(C4CC4)c3CC2)cc1 | 0.164 |
| Cc1cnc(N2CCC3(CCC(C(=O)NC(C)C)C3)CC2)nc1 (stereo unspecified) | 11.3 |
| O=C(CN1CCc2cncnc2C1)NC(C1CC1)C1CC1 | 57 |
| CN(C)S(=O)(=O)N1CCC[C@]2(C[C@@H](Oc3ncccc3F)CO2)C1 | 20.6 |
| COc1ccc(CNC(=O)CCCc2nnc3ccc(OC)nn23)cc1 | 8.99 |
| C[C@H]1C[C@@H]2CCN(C(=O)c3ccccn3)C[C@H]2O1 | -0.813 |
| CNC(=O)NC(=O)CCN1CCN(c2nccs2)CC1 | 11.9 |
| Cc1c(C(=O)NCC2CCS(=O)(=O)C2)cnn1-c1ccccc1 (stereo unspecified) | 57.8 |
| Cc1cc(N2CCC(NS(C)(=O)=O)CC2)nc(C(C)C)n1 | 49 |
| CC(C)n1cc(C(=O)NCCc2cn3ccsc3n2)cn1 | 8.48 |
| c1csc(CN2C[C@H](OCC3CCOCC3)[C@H]3COC[C@H]32)n1 | 26.5 |
| Cc1ncsc1CCN(C)C(=O)c1c(O)cccc1O | 25.1 |

| Compound | INHIBITION [%] |
| --- | --- |
| CCn1cc(S(=O)(=O)N2CCCC3(CC=CNC3=O)C2)cn1 (stereo unspecified) | 28.5 |
| Clc1cc(CN2CCCC(Cn3cncn3)C2)c2ncccc2c1 (stereo unspecified) | 76.2 |
| CN(C)S(=O)(=O)N1CC[C@H]2OCC[C@@]2(COc2cccnc2)C1 | 33 |
| CCOCCCC(=O)NCc1ccc(N2CCCCC2)cc1 | 42.7 |
| Cc1nc(C(F)(F)F)nc(N2CCC3(CC2)CC(C(=O)O)N(C)C3)c1C (stereo unspecified) | 47.2 |
| COc1cc(N2C[C@@H]3COC[C@]3(C(=O)NC3CC(F)(F)C3)C2)ncn1 | 31.4 |
| CCc1cnc(N)nc1NCCCn1cc(Cl)cn1 | 64.1 |
| Cc1cnn(CC2CN(CC(=O)NCc3ccc(C)s3)CCO2)c1 (stereo unspecified) | 19.4 |
| CC[C@@H](Cn1ncc2ccccc2c1=O)NC(=O)c1cnccn1 | -3.94 |
| Cc1ccccc1Cc1nc(CSc2nnc(N)n2C)no1 | 10.7 |
| CC(C)OCc1ccccc1CNC(=O)C(C)S(=O)(=O)C(C)C (stereo unspecified) | 3.84 |
| CCCn1nccc1NC(=O)CN1CCCC1Cn1cc(C)cn1 (stereo unspecified) | 42.3 |
| CC(O)(CN1CCN(CCO)CC1)c1cccc(C(F)(F)F)c1 (stereo unspecified) | -14 |
| CNc1cc(N2CCCC2CNCc2cccnc2C)ncn1 (stereo unspecified) | 21.5 |
| COc1ccc(COCC(O)CSc2ccc(NC(C)=O)cc2)cc1 (stereo unspecified) | 5.75 |
| COCCN1CCc2cc(C(=O)N(C)C)c(NCC3CC3)nc2CC1 | -27.9 |
| CCc1cnc(N2CC[C@H]3[C@@H]2CCC(=O)N3c2cccnc2)nc1 | -24.1 |
| Cc1nc(C(=O)N2CCCCC2)nn1-c1ccccc1Cl | 4.52 |
| CCn1nc2c(cc1=O)CN(CC(=O)Nc1nc(C)c(C)s1)CC2 | -0.188 |
| COc1ncccc1CNC(=O)c1c(C)oc(C)c1C | 5.1 |
| NC(=O)C1CCN(C(=O)CCCc2nnc(-c3ccccc3)o2)CC1 | 33.7 |
| CCc1cccc(N2CCC(NC(=O)c3ccncc3)CC2)c1 | 23.5 |

| Compound | INHIBITION [%] |
| --- | --- |
| CNC(=O)[C@@H]1C[C@H]2CN(Cc3nccs3)C[C@H]2N1C | 46.6 |
| OCc1ccc(CN2CCC(n3cc(-c4ccc(F)cc4)nn3)CC2)o1 | -0.529 |
| COc1ccccc1NC(=O)NCc1nnc(SC)n1C | 8.125 |
| OC(CN(Cc1ccccc1)Cc1ccncc1)c1cccs1 (stereo unspecified) | 7.11 |
| COCCOC(=O)N1CCn2nc(CN(C)Cc3nccs3)cc2C1 | 36.7 |
| c1cncc(COC2COC3(CCN(c4cnccn4)CC3)C2)c1 (stereo unspecified) | 60 |
| Cn1cncc1CN1C[C@@H]2OCCN(c3ncccn3)[C@@H]2C1 | 63.7 |
| Cc1cccc(C(=O)N2C[C@@H](OCc3ccncc3)[C@@H]3OCCC[C@@H]32)n1 | -69.9 |
| O=S(=O)(c1cccc(F)c1)N1C[C@H]2CC[C@@H](C1)N(Cc1ccccc1)C2 | 63.6 |
| CCc1nccn1C1CCCN(C(=O)c2ccc3c(c2)OCCO3)C1 (stereo unspecified) | 52.5 |
| CC(NC(=O)COC1CCCC1)c1nc(-c2ccccc2)c[nH]1 (stereo unspecified) | -43.3 |
| CC(C)(C)c1ccc(CN2C[C@H]3CC(O)C[C@H]3C2)c(OCC(N)=O)c1 (stereo partly specified) | -2.85 |
| CC(CN(C)Cc1cccc(-n2cccn2)c1)C(F)(F)F (stereo unspecified) | 17.735 |
| N#CCCN(CC1CC1)Cn1cc(Cl)cn1 | 13.3 |
| CN(C)c1cc(N2CCN(c3ccccn3)CC2)ncn1 | 41.1 |
| CS(=O)(=O)CCC(=O)Nc1cnn(-c2ccccc2Cl)c1 | 43.7 |
| CN1CCC(O)(CCNC(=O)[C@@]23CNC[C@@H]2CN(C2CCCC2)C3)CC1 | 62.9 |
| Cc1nc(S(=O)(=O)N2CCC3(CCCCC3)C2)cn1C | -9.2 |
| Cc1noc(C)c1-c1n[nH]c2c1CN(S(=O)(=O)c1cccnc1)CC2 | 23.3 |
| CN(C)C(=O)CCC[S+]([O-])Cc1cc(Cl)ccc1Cl (stereo unspecified) | 57.3 |
| Cc1ccc(C)c(-c2[nH]c3ccccc3c2C(=O)O)c1 | 13.5 |
| Cn1ccc(C(=O)NC2CCC23CCN(Cc2ccc(F)cc2)CC3)c1 (stereo unspecified) | -9.02 |

| Compound | INHIBITION [%] |
| --- | --- |
| CN1CCC(C)(CNC(=O)c2ccc(SCc3cccnc3)cc2)CC1 | 34 |
| CN(C)C(=O)[C@H]1C[C@H]2CN(C(=O)NCC3CCCCC3)C[C@@H]1O2 | -36 |
| Cc1ccccc1C(=O)NCC(=O)NCc1ccccn1 | 46.3 |
| CC(CNc1cncc(-n2cccn2)n1)N(C)c1ccccc1 (stereo unspecified) | 10 |
| COC(=O)C(C)(C)NC(=O)C1CC(=O)N(C2CCCC2)C1 (stereo unspecified) | 20.1 |
| CC(C)CCCC(C)NC(=O)c1ccc(OCC(N)=O)cc1 (stereo unspecified) | 56.4 |
| Cc1ccc(-c2ncc(CNc3cnccc3CO)s2)o1 | 11.1 |
| COc1ccc(C(=O)NC2CCN(c3ncccn3)CC2)cc1F | 46.1 |
| O=C(NC[C@H]1OC[C@@H](NCc2ccccc2F)[C@@H]1O)Nc1ccccc1 | -13.4 |
| CCn1c(NCC2CCCO2)nc2c(C)nn(C)c2c1=O (stereo unspecified) | 25.8 |
| CCc1ccsc1C(=O)NCCn1nc2ccccn2c1=O | 14.4 |
| Cc1ccc(CN2CCCC3(CCCCN3S(C)(=O)=O)C2)s1 (stereo unspecified) | 14.9 |
| Cc1noc([C@@H]2C[C@H](NC(=O)NC3CCCCC3)CN2C)n1 | 22.2 |
| CCOCCCC(=O)NCc1cn2cc(Br)ccc2n1 | 11.1 |
| Cc1ccc(C2COCCN2C(=O)c2ccc(N(C)C)cc2)o1 (stereo unspecified) | -0.79 |
| NC(=O)c1nc2c(s1)CCN(C(=O)Nc1cccc(Cl)c1)CC2 | 80.2 |
| COc1ncccc1C(=O)N1CCCC(n2ccnc2C)C1 (stereo unspecified) | 54.7 |
| Cc1cc(NC(=O)CNC(C)(C)c2nc(C)c(C)s2)no1 | 26.6 |
| COCc1noc(CCC(=O)c2ccc3c(c2)OCCO3)n1 | -41.4 |
| CCc1c(C)nc2ccccc2c1N1CCC(O)CC1 | 24.4 |
| Cc1nccc(C2CCCCN2Cc2cccc(F)c2)n1 (stereo unspecified) | 43.6 |
| CCN(CC(=O)NC1(C)CCS(=O)(=O)C1)Cc1ccc(OC)c(F)c1 (stereo unspecified) | -9.37 |

| Compound | INHIBITION [%] |
| --- | --- |
| COCCN1C(=O)CO[C@H]2CN(S(=O)(=O)c3ccccc3)C[C@H]21 | -6.3 |
| Cc1cnn(CC2CN(Cc3nc4ccccc4s3)CCO2)c1 (stereo unspecified) | 74.4 |
| COCCNC(=O)Nc1cccc2c1CCN(S(C)(=O)=O)C2 | 65.4 |
| Cn1ccnc1CN1CCC(c2nnc(Cn3cccn3)n2C)CC1 | 16.3 |
| Cc1nc(CN2C(=O)CC3(CCN(C(N)=O)CC3)c3ccccc32)cs1 | 36.4 |
| CCN1CC2(CCC1=O)CCN(C(=O)c1cn3cccnc3n1)CC2 | -13.6 |
| NC(=O)N1CC[C@@H]2O[C@H](COCC(=O)N3CCCC3)CC[C@@H]21 | -27.9 |
| CC(C)n1cc(CN2CCCN(C(=O)CC3CCCCC3)CC2)cn1 | 4.71 |
| CN(Cc1cccnc1)C1CC2(CCN(Cc3ccccn3)CC2)C1 | 50.9 |
| Cc1nn(C)cc1-c1ccnc(NCCN)n1 | 59.4 |
| CC(C)(C)OC(=O)N1CCCN1C(=O)c1cccc(F)c1F | 31.9 |
| CC(C)c1nc2c(n1C)CCN(Cc1cccc(C(N)=O)c1)C2 | 34 |
| Fc1cccc2[nH]c(CN3CCc4cncnc4C3)nc12 | 52.8 |
| O=C(Cc1ccsc1)N1CCn2cc(CN3CCCC3)nc2C1 | -63.2 |
| CCC(C)Sc1nncn1-c1ccc(OC)nc1 (stereo unspecified) | -30.5 |
| O=C(NC[C@H]1OC[C@@H](NC2CCC2)[C@@H]1O)c1cccs1 | 18.4 |
| CCC(CNC(=O)c1ccc(F)cc1F)N1CCc2ccccc2C1 (stereo unspecified) | 64.3 |
| COc1ccccc1OCC(=O)N1C[C@@H]2CN(C)CCO[C@@H]2C1 | 55.6 |
